Assay outcomes: PubChem BioAssay, Broad Institute
Pf Dd2 growth = blocks growth of Plasmodium falciparum Dd2 parasites | P. falciparum Dd2 growth, SYBR Green, 72 h; stronger effect = lower value | activity change, % at 10 µM | hit rate 2.3% among 94,000 | AID 1159554; in the data active = activity change below about -80%; inconclusive = no clear call, values can overlap the other calls
C diff growth = inhibitors of Clostridium difficile growth; Clostridium difficile clinical isolate growth, OD600, 24 h; stronger effect = lower value; growth activity, negative = inhibition, % at 16 µg/mL (by protocol); hit rate 0.25% among 86,000; AID 1259249;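 active = mean growth activity at or below -80% and every replicate also at or below -80%; inconclusive = mean at or below -80% but some replicate above -80%; inactive = mean growth activity above -80%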
Tcruzi prolif = T. cruzi proliferation inhibition. T. cruzi beta-gal in NIH3T3, GalScreen luminescence, 90 h. AID 624255. hit rate 5.9% among 77,000. inhibition, % at 8.34 µM;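 active = mean inhibition above about 93%, with at least 55% of replicates each passing it, limit read from the data, passing the limit was not always enough; inconclusive = only one of those two conditions holds; inactive = neither condition holds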
Each line names hits and unclear results; the compound was inactive in the other large screens. A selection: hits, their analogues and other compounds. The true share with any hit is near 6.7%.

CC(C)NC(=O)Nc1ccc2c(c1)C(=O)N([C@H](C)CO)C[C@H](C)[C@@H](CN(C)Cc1ccc(Cl)c(Cl)c1)OCCCC[C@H](C)O2	none (no result: Pf Dd2 growth, Tcruzi prolif)
Cc1noc(C)c1NC(=O)N[C@@H]1CC[C@@H](CC(=O)NCc2ccc(Cl)c(Cl)c2)O[C@@H]1CO	none (no result: C diff growth)
O=C(C[C@@H]1C=C[C@H](NS(=O)(=O)c2ccccc2)[C@@H](CO)O1)N1CCN(c2ccccc2)CC1	none (no result: Tcruzi prolif)
O=C(C[C@@H]1CC[C@@H]2[C@H](COC[C@@H](O)CN2Cc2cc(F)ccc2F)O1)NCc1ccc(Oc2ccccc2)cc1	none (no result: Tcruzi prolif)
Cc1ccccc1S(=O)(=O)N(C)C[C@H]1OCc2ccccc2-c2ccccc2C(=O)N([C@@H](C)CO)C[C@H]1C	Pf Dd2 growth -87
C[C@@H]1CN([C@H](C)CO)C(=O)c2cc(NC(=O)Nc3ccccc3)ccc2O[C@@H](C)CCCCO[C@@H]1CN(C)S(=O)(=O)c1ccccc1	none (no result: C diff growth)
CCCC(=O)Nc1ccc2c(c1)C(=O)N(C)C[C@@H](OC)[C@H](C)CN(C(=O)c1ccncc1)[C@H](C)CO2	none
C[C@@H]1CN([C@@H](C)CO)S(=O)(=O)c2ccc(/C=C/c3ccccc3)cc2O[C@@H]1CN(C)C(=O)c1ccccc1	Tcruzi prolif 127
C[C@H]1CCCCO[C@H](CN(C)C(=O)Nc2ccc(C(F)(F)F)cc2)[C@@H](C)CN([C@@H](C)CO)C(=O)c2cc(NS(=O)(=O)c3ccc(Cl)cc3)ccc2O1	Pf Dd2 growth -83
COc1ccc2c3c([nH]c2c1)[C@@H](CO)N(C(=O)CN(C)C)CC31CCN(CC2CCCCC2)CC1	Pf Dd2 growth -87.2 (no result: Tcruzi prolif)
CCCNC(=O)N1CC2(CCN(S(=O)(=O)c3ccc(OC)cc3)CC2)c2c(n(C)c3cc(OC)ccc23)[C@@H]1CO	Pf Dd2 growth -86.0 (no result: Tcruzi prolif)
C[C@@H]1CN([C@@H](C)CO)C(=O)c2cccc(NC(=O)Nc3ccc4c(c3)OCO4)c2O[C@@H]1CN(C)Cc1ccc(C(=O)Nc2ccccc2N)cc1	Pf Dd2 growth -93 (no result: C diff growth)
O=C(Nc1ccccc1)N1CCCCN2[C@H](CO)[C@@H](c3ccc(Br)cc3)[C@H]2C1	none
C[C@@H]1CCCCO[C@H](CN(C)C(=O)Nc2ccc(C(F)(F)F)cc2)[C@@H](C)CN([C@@H](C)CO)C(=O)c2cc(NC(=O)CCC(F)(F)F)ccc2O1	none
C[C@@H]1CN([C@@H](C)CO)C(=O)c2cc(NC(=O)Nc3cccc4ccccc34)ccc2O[C@@H](C)CCCCO[C@H]1CN(C)C(=O)C1CCCCC1	none
C[C@H]1CN([C@@H](C)CO)C(=O)c2cccc(NC(=O)CCCCCC(=O)Nc3ccccc3N)c2O[C@H]1CN(C)CC1CCCCC1	Pf Dd2 growth -82.9 (no result: Tcruzi prolif)
OC[C@@H]1[C@@H](c2ccc(/C=C/c3ccccc3)cc2)[C@@H]2CN(Cc3cncnc3)CCCCN12	none
Cc1ccc(S(=O)(=O)Nc2ccc3c(c2)C(=O)N([C@@H](C)CO)C[C@@H](C)[C@@H](CN(C)C(=O)Nc2ccc4c(c2)OCO4)OCCCC[C@H](C)O3)cc1	Pf Dd2 growth inconclusive (no result: Tcruzi prolif)
C[C@@H]1CN([C@H](C)CO)C(=O)Cc2cc(NC(=O)Nc3ccc(F)cc3)ccc2O[C@H]1CN(C)CC1CC1	none
CO[C@@H]1CN(C)C(=O)c2cc(NC(=O)Nc3ccc(Cl)c(Cl)c3)ccc2OC[C@H](C)NC[C@@H]1C	C diff growth -97
C[C@@H]1CCCCO[C@H](CN(C)CC2CC2)[C@H](C)CN([C@H](C)CO)C(=O)c2cc(N(C)C)ccc2O1	none
C[C@@H]1CN([C@@H](C)CO)S(=O)(=O)c2ccc(-c3cccc(C(=O)N(C)C)c3)cc2O[C@H]1CN(C)Cc1ccc2c(c1)OCO2	Pf Dd2 growth -82.4 (no result: Tcruzi prolif)
CCC(=O)N(C)C[C@H]1Oc2ncc(-c3ccc(C(=O)N(C)C)cc3)cc2C(=O)N([C@@H](C)CO)C[C@H]1C	none
CN1c2ccc(Br)cc2[C@H]2[C@H](CCN2C(=O)Nc2ccc(F)cc2)[C@@H]1CO	C diff growth -94.4
C[C@@H]1CN([C@@H](C)CO)C(=O)c2cc(-c3cncnc3)cnc2O[C@@H]1CN(C)C(=O)Cc1cccnc1	none
C[C@@H]1CCCCO[C@H](CN(C)S(=O)(=O)c2ccc(Cl)cc2)[C@H](C)CN([C@H](C)CO)C(=O)c2cc(NS(=O)(=O)c3ccc(F)cc3)ccc2O1	none
COc1ccccc1S(=O)(=O)N(C)C[C@H]1OCc2ccccc2-c2c(n(C)c3ccccc23)C(=O)N([C@H](C)CO)C[C@@H]1C	Pf Dd2 growth -84.8
CN(C)C(=O)[C@@H]1[C@@H](CO)[C@@H]2Cn3c(ccc(C4=CCCC4)c3=O)[C@@H]2N1Cc1ccccn1	none
CC(C)NC(=O)Nc1ccc2c(c1)C(=O)N([C@H](C)CO)C[C@H](C)[C@H](CN(C)S(=O)(=O)c1cn(C)cn1)O2	none
CCS(=O)(=O)N1CC2(C1)[C@H](c1ccccc1)[C@H](CO)N2C(=O)C1CC1	none (no result: Tcruzi prolif)
Cn1cnc(S(=O)(=O)N2CC[C@@H]3[C@H]2c2cc(-c4ccc(F)cc4)ccc2N[C@@H]3CO)c1	none
CN(C)C(=O)c1ccc(-c2ccc([C@@H]3[C@@H](CO)N4CCCCN(S(C)(=O)=O)C[C@@H]34)cc2)cc1	none
C(=C\c1ccc(C2[C@@H]3CN(Cc4cccnc4)C[C@H]2N3)cc1)/c1ccccc1 (some centres undefined)	Pf Dd2 growth -90.4 (no result: Tcruzi prolif)
CCC(=O)N1[C@@H]2c3ccc(-c4cccc(F)c4)c(=O)n3C[C@@H]2[C@@H](CO)[C@@H]1C(=O)N1CCCCC1	none (no result: Tcruzi prolif)
C[C@@H]1CCCCO[C@H](CN(C)Cc2ccc(Cl)c(Cl)c2)[C@H](C)CN([C@@H](C)CO)C(=O)c2cc(NC(=O)Nc3ccccc3)ccc2O1	Pf Dd2 growth -85
COc1ccc2c3c(n(C)c2c1)[C@@H](CO)N(CC1CCCC1)CC31CCN(C(=O)Nc2ccccc2)CC1	Pf Dd2 growth -84 (no result: Tcruzi prolif)
C[C@@H]1CN([C@@H](C)CO)S(=O)(=O)c2ccc(-c3ccccc3F)cc2O[C@H]1CN(C)S(C)(=O)=O	none
CC=Cc1ccc2n(c1=O)C[C@H]1[C@H](CO)[C@@H](C(=O)NC3CCC3)[C@@H]2N1S(=O)(=O)c1cn(C)cn1 (mixture of isomers)	none (no result: Pf Dd2 growth)
C[C@H]1CCCCO[C@H](CN(C)C(=O)Nc2ccccc2)[C@@H](C)CN([C@@H](C)CO)C(=O)c2cc(NC(=O)Cc3ccccc3)ccc2O1	none (no result: C diff growth)
COc1ccccc1/C=C/C=O	none (no result: Pf Dd2 growth, Tcruzi prolif)
Cc1cccc(S(=O)(=O)N(C)C[C@H]2OCc3ccccc3-c3c(n(C)c4ccccc34)C(=O)N([C@H](C)CO)C[C@H]2C)c1	Pf Dd2 growth -83.6 (no result: C diff growth)
O=S(=O)(Cc1ccccc1)N1CCCCN2[C@@H](CO)[C@@H](c3ccc(-c4cncnc4)cc3)[C@@H]2C1	none
